What all share (experiment): yeast three-hybrid, YBZ-1, SC-Leu-His + 0.5 mM 3-AT, 4 days
What all share (conditions): tags: N-Gal4 AD-HA kept; label: inside an RPR1-promoter hybrid RNA with tandem MS2 sites; ssRNA

One assay addresses PUM1 PUF domain R3-FRV (Homo sapiens, UniProt Q14671 828-1176, C935F;Q939V). In short, it runs like this:
(§1)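 Pumilio-1 PUF domain libraries, randomized (NNK) at the three base-contacting residues of each repeat, were co-expressed with matching RNA elements from a centromeric plasmid in strain YBZ-1 (LexA–MS2 coat fusion, HIS3 reporter). Transformants were plated on SC-Leu (input) and SC-Leu-His + 0.5 mM 3-AT (selection) for four days, and repeat regions were PCR-amplified and Illumina-sequenced. The interaction score is the log2 change in variant frequency from input to selection, with pseudocount 1 where absent.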

For a further assay, the target named is PUM1 PUF domain R5-RCM (Homo sapiens, UniProt Q14671 828-1176, C1007R;R1008C;Q1011M). In short, it runs like this:
as §1

Another assay has as its target PUM1 PUF domain R5-TTR (Homo sapiens, UniProt Q14671 828-1176, C1007T;R1008T;Q1011R). In short, it runs like this: as §1
The next assay deals with PUM1 PUF domain R8-PWA (Homo sapiens, UniProt Q14671 828-1176, N1122P;Y1123W;Q1126A). In a few lines:
as §1

The target of another assay is T1, PUM1 PUF domain R6-LFS (Homo sapiens, UniProt Q14671 828-1176, N1043L;Y1044F;Q1047S).
T1 sequence: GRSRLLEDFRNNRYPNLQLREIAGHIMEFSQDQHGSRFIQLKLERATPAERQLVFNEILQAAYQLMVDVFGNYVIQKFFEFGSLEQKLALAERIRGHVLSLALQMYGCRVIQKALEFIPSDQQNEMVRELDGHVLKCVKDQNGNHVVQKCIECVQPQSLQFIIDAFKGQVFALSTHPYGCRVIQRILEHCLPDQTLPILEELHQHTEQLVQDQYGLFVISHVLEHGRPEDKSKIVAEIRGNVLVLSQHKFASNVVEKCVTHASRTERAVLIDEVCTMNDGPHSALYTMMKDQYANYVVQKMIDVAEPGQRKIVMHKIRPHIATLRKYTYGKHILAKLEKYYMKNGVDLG
In short, it runs like this: as §1

Another assay has as its target PUM1 PUF domain R4-PFA (Homo sapiens, UniProt Q14671 828-1176, N971P;H972F;Q975A). In short, it runs like this: as §1
The next assay has as its target PUM1 PUF domain R3-ARH (Homo sapiens, UniProt Q14671 828-1176, C935A;Q939H). In a few lines:
as §1

In a further assay the target is PUM1 PUF domain R4-GQG (Homo sapiens, UniProt Q14671 828-1176, N971G;H972Q;Q975G). In short, it runs like this:
as §1

For another assay, the target named is PUM1 PUF domain R7-TSV (Homo sapiens, UniProt Q14671 828-1176, S1079T;N1080S;E1083V). In a few lines:
as §1

For another assay, the target named is PUM1 PUF domain R7-HFP (Homo sapiens, UniProt Q14671 828-1176, S1079H;N1080F;E1083P). In short, it runs like this: as §1

On to “GGCUAGAACUAGUGGAUCCCCCGGCGCCCGGCGGCUCGAGCCCGGGUAAGUGUAAGUAGUCUGCAUGCCGCCGGGCGCCAUGCCUGCAGGUCGACUCUAGAAAACAUG”, for which the binding signal in the assay with PUM1 PUF domain R3-FRV is 4.5 log2 enrichment (interaction score).
For the sequence “GGCUAGAACUAGUGGAUCCCCCGGCGCCCGGCGGCUCGAGCCCGGGUAAGUGUGAAUAGUCUGCAUGCCGCCGGGCGCCAUGCCUGCAGGUCGACUCUAGAAAACAUG”, the binding signal with PUM1 PUF domain R5-RCM is 1.67 log2 enrichment (interaction score).
In the case of “GGCUAGAACUAGUGGAUCCCCCGGCGCCCGGCGGCUCGAGCCCGGGUAAGUGUAAAUAGUCUGCAUGCCGCCGGGCGCCAUGCCUGCAGGUCGACUCUAGAAAACAUG”, the binding signal in the assay with PUM1 PUF domain R5-TTR was 0.63 log2 enrichment (interaction score); with PUM1 PUF domain R8-PWA, 2.2 log2 enrichment (interaction score); with PUM1 PUF domain R6-LFS, 1.98 log2 enrichment (interaction score); with PUM1 PUF domain R4-PFA, 4.95 log2 enrichment (interaction score); with PUM1 PUF domain R3-ARH, 3.26 log2 enrichment (interaction score); with PUM1 PUF domain R5-RCM, 0.77 log2 enrichment (interaction score).
With “GGCUAGAACUAGUGGAUCCCCCGGCGCCCGGCGGCUCGAGCCCGGGUAAGCGUAAAUAGUCUGCAUGCCGCCGGGCGCCAUGCCUGCAGGUCGACUCUAGAAAACAUG”, the binding signal with PUM1 PUF domain R8-PWA is 2.7 log2 enrichment (interaction score).
Turning to “GGCUAGAACUAGUGGAUCCCCCGGCGCCCGGCGGCUCGAGCCCGGGUAAGUGUCAAUAGUCUGCAUGCCGCCGGGCGCCAUGCCUGCAGGUCGACUCUAGAAAACAUG”, the binding signal in the assay with PUM1 PUF domain R5-TTR is 6.52 log2 enrichment (interaction score); with PUM1 PUF domain R5-RCM, 3.2 log2 enrichment (interaction score).
As to “GGCUAGAACUAGUGGAUCCCCCGGCGCCCGGCGGCUCGAGCCCGGGUAAGUGUAAUUAGUCUGCAUGCCGCCGGGCGCCAUGCCUGCAGGUCGACUCUAGAAAACAUG”, the binding signal in the assay with PUM1 PUF domain R3-FRV was 1.27 log2 enrichment (interaction score).
As for “GGCUAGAACUAGUGGAUCCCCCGGCGCCCGGCGGCUCGAGCCCGGGUAAGUGUUAAUAGUCUGCAUGCCGCCGGGCGCCAUGCCUGCAGGUCGACUCUAGAAAACAUG”, the binding signal with PUM1 PUF domain R5-TTR is 2.44 log2 enrichment (interaction score).
On to “GGCUAGAACUAGUGGAUCCCCCGGCGCCCGGCGGCUCGAGCCCGGGUAAGUGUAUAUAGUCUGCAUGCCGCCGGGCGCCAUGCCUGCAGGUCGACUCUAGAAAACAUG”, for which the binding signal with PUM1 PUF domain R4-GQG is 2.39 log2 enrichment (interaction score); in the assay with PUM1 PUF domain R4-PFA, 4.96 log2 enrichment (interaction score).
Regarding “GGCUAGAACUAGUGGAUCCCCCGGCGCCCGGCGGCUCGAGCCCGGGUAAGUGAAAAUAGUCUGCAUGCCGCCGGGCGCCAUGCCUGCAGGUCGACUCUAGAAAACAUG”, the binding signal in the assay with PUM1 PUF domain R6-LFS is 5.7 log2 enrichment (interaction score).
As to “GGCUAGAACUAGUGGAUCCCCCGGCGCCCGGCGGCUCGAGCCCGGGUAAGUUUAAAUAGUCUGCAUGCCGCCGGGCGCCAUGCCUGCAGGUCGACUCUAGAAAACAUG”, the binding signal with PUM1 PUF domain R7-TSV was 2.77 log2 enrichment (interaction score).
Take “GGCUAGAACUAGUGGAUCCCCCGGCGCCCGGCGGCUCGAGCCCGGGUAAGUCUAAAUAGUCUGCAUGCCGCCGGGCGCCAUGCCUGCAGGUCGACUCUAGAAAACAUG”: the binding signal with PUM1 PUF domain R7-HFP was 4.02 log2 enrichment (interaction score).
In the case of “GGCUAGAACUAGUGGAUCCCCCGGCGCCCGGCGGCUCGAGCCCGGGUAAGUGUACAUAGUCUGCAUGCCGCCGGGCGCCAUGCCUGCAGGUCGACUCUAGAAAACAUG”, the binding signal with PUM1 PUF domain R4-PFA is 3.34 log2 enrichment (interaction score).

For the origin of these results see publication PMC8384837, “Expanding the binding specificity for RNA recognition by a PUF domain”.
